SENP6 block: inhibitors of human SENP6 protease; 1.8% of 330,000 active; inhibition, % at 10 µM; Q9GZR1; Recombinant SENP6 catalytic domain, aminoluciferin luminescence;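 active means inhibition above about 50% at the single tested dose, limit read from the data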;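 further: plate controls were DMSO wells with enzyme for no effect and DMSO wells lacking enzyme for full effect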
Target sequence (Q9GZR1 628-1112 limits assumed): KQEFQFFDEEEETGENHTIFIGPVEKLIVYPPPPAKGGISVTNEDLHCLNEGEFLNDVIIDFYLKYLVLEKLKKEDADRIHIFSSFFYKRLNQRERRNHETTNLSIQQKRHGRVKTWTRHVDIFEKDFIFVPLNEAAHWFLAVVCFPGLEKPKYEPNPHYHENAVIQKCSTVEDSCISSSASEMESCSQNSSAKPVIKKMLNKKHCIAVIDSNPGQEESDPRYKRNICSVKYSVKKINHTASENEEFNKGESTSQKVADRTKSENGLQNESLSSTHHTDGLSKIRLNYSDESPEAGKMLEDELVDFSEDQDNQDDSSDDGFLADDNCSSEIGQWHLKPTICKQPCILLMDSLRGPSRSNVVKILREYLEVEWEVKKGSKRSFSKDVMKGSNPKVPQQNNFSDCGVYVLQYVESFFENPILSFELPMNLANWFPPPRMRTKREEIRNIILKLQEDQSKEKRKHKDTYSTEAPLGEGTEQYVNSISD
TRAIL sens C8: caspase-8 TRAIL sensitization; 1% of 360,000 active; AID 624354; NB7+C8 cells + TRAIL, ATPlite viability luminescence; inhibition (viability loss, TRAIL sensitization), % at 10 µM;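 active means compounds causing at least 50% loss of cell viability in the single-dose screen, relative to plate controls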
PPC-1+TRAIL kill: kills PPC-1 cancer cells in the presence of TRAIL; AID 1443; cell killing (% activity), % at 4 µM or 5 µM; PPC-1 cells + TRAIL, ATPLite viability luminescence; 0.41% of 220,000 active;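 active means cell killing above 50% in the first pass at 4 µM, then a duplicate retest at 5 µM averaging 50% or more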;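 further: plate controls were cells with TRAIL plus DMSO for no effect and medium-only wells lacking cells for full effect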
SENP8 block-1: inhibitors of human SENP8 protease; AID 2540; inhibition, % at 10 µM; purified SENP8, Z-RLRGG-aminoluciferin cleavage, luminescence; Q96LD8; 1.2% of 330,000 active; in the data active means inhibition above about 50%
Target sequence (Q96LD8 whole entry, looked up): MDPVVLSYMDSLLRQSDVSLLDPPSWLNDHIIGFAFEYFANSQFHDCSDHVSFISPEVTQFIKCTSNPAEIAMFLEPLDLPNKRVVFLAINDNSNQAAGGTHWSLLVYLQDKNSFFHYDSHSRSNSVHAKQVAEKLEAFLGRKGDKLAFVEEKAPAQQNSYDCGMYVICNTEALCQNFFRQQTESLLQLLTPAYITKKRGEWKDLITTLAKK
SENP7 inh: SENP7 protease inhibition; recombinant SENP7, Z-RLRGG-aminoluciferin luminescence, 40 min; inhibition, % at 5 µM; 1.5% of 330,000 active; AID 434973;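 active means inhibition above about 50% at the single test dose, limit read from the data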;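 further: plate controls were DMSO with enzyme for no effect and no enzyme buffer wells for full effect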
SENP8 block-2: SENP8 (human) protease inhibition | recombinant SENP8, Nedd8 substrate fluorescence | inhibition, % at 20 µM | 0.64% of 360,000 active | AID 602440; in the data active means inhibition mostly above about 40%, no sharp cut-off; inactive means mostly below about 27%
SENP8 conf: human SENP8 inhibition, confirmed; shares compounds with SENP7 inh; Recombinant SENP8, Z-RLRGG-aminoluciferin luminescence, 60 min; inhibition, % at 12.5 µM; 40% of 6,200 active; AID 488912;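 active means mean inhibition across replicates above about 50%, limit read from the data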
SENP6 conf: confirmation of human SENP6 protease inhibitors; AID 488915; 58% of 6,200 active; shares compounds with SENP7 inh; recombinant SENP6, Z-RLRGG-aminoluciferin luminescence; inhibition, % at 12.5 µM
SENP7 conf: human SENP7 inhibition, confirmed | shares compounds with SENP7 inh | recombinant SENP7, Z-RLRGG-aminoluciferin luminescence, 40 min | inhibition, % at 12.5 µM | 69% of 6,200 active | AID 488917
Casp3 SENP sel: caspase-3 inhibition (SENP selectivity assay). 60% of 6,200 active. AID 488918. purified caspase-3, Z-DEVD-aminoluciferin luminescence, 60 min. inhibition, % at 12.5 µM. shares compounds with SENP7 inh;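 active means mean inhibition above about 50%, limit read from the data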;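 further: plate controls were enzyme with DMSO for no effect and wells without caspase-3 for full effect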
Luc interf: interferes with luciferase luminescence in SENP counter-screen. shares compounds with SENP7 inh. Pre-incubated SENP8/Z-RLRGG-aminoluciferin, luciferase luminescence interference. inhibition, % at 12.5 µM. 39% of 6,200 active. AID 488919;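 active means mean inhibition above about 50% when retested at one dose, limit read from the data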;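 further: plate controls were DMSO wells with completed reaction for no effect and substrate without enzyme for full effect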
* hit, by the source's call. Compounds with a hit are over-represented: about 3% of the library has one in this group of screens.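 How the source made its calls, unless noted: active means mean inhibition above about 50% in the one-dose retest (limit read from the data); inactive means the rest.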

Results for COc1ccc(N2Cc3ccccc3C2=O)cc1 ?
SENP6 block: 87.1*; TRAIL sens C8: 67.0*; SENP8 block-1: 77.9*; SENP7 inh: 92.8*; SENP8 block-2: -82.6; SENP8 conf: 86.0*; SENP6 conf: 87.0*; SENP7 conf: 98.0*; Casp3 SENP sel: 94.4*; Luc interf: 81.6*

How did CCOC(=O)c1[nH]c(=S)[nH]c1C do in these assays?
TRAIL sens C8: -3.1; SENP8 block-2: 3.3

What do the screens show for `COC(=O)Cc1nnc(NC(=O)c2ccccc2)s1`?
SENP6 block: -18.6; TRAIL sens C8: 5.2; PPC-1+TRAIL kill: 13.8; SENP8 block-1: -1.4; SENP7 inh: -6.5; SENP8 block-2: 14.1

Results for Cc1ccc(C(=O)Nc2ccc3c(c2)OCO3)o1 ?
SENP6 block: 50.5*; TRAIL sens C8: 18.6; PPC-1+TRAIL kill: 27.6; SENP8 block-1: 1.5; SENP7 inh: 32.2; SENP8 block-2: 17.3; SENP8 conf: 26.2; SENP6 conf: 20.7; SENP7 conf: 66.6*; Casp3 SENP sel: 77.0*; Luc interf: 52.3*

Results for CCOC(=O)c1cn2nc(N3CCCCC3)ccc2n1 ?
SENP6 block: 71.8*; TRAIL sens C8: 52.6*; PPC-1+TRAIL kill: 32.2; SENP8 block-1: 68.1*; SENP7 inh: 71.4*; SENP8 block-2: -304.6; SENP8 conf: 72.5*; SENP6 conf: 72.3*; SENP7 conf: 92.9*; Casp3 SENP sel: 88.8*; Luc interf: 78.5*

What do the screens show for `Cc1ccc(NC(=O)c2ccc(S(=O)(=O)N3CCCCC3)cc2)nc1`?
SENP6 block: 0.1; TRAIL sens C8: -14.0; SENP8 block-1: -5.4; SENP7 inh: -4.3; SENP8 block-2: -0.8

Results for O=C(N/N=C/c1ccccc1)c1[nH]ncc1Br ?
SENP6 block: 91.4*; TRAIL sens C8: 26.6; PPC-1+TRAIL kill: 12.3; SENP8 block-1: 86.0*; SENP7 inh: 94.9*; SENP8 block-2: 6.0; SENP8 conf: 88.9*; SENP6 conf: 88.0*; SENP7 conf: 98.2*; Casp3 SENP sel: 94.8*; Luc interf: 39.6

How did O=C(Nc1c[nH]c(=O)[nH]c1=O)c1cccc(F)c1 do in these assays?
SENP6 block: -8.4; TRAIL sens C8: 12.0; SENP8 block-1: 61.6*; SENP7 inh: -3.9; SENP8 block-2: 14.6; SENP8 conf: 10.6; SENP6 conf: 2.9; SENP7 conf: -9.7; Casp3 SENP sel: 3.3; Luc interf: -7.8

Results for Cc1cc(C)nc(NS(=O)(=O)c2ccc(Br)s2)c1 ?
SENP6 block: 21.9; TRAIL sens C8: -6.5; PPC-1+TRAIL kill: 24.1; SENP8 block-1: 7.9; SENP7 inh: 6.5; SENP8 block-2: 1.3

What do the screens show for `CCN1CCN(C(=O)c2ccc(-c3nc4ccccc4s3)s2)CC1`?
SENP6 block: 61.1*; TRAIL sens C8: 24.4; PPC-1+TRAIL kill: 9.7; SENP8 block-1: 40.4; SENP7 inh: 47.1; SENP8 block-2: -319.2; SENP8 conf: 56.3*; SENP6 conf: 52.0*; SENP7 conf: 81.5*; Casp3 SENP sel: 69.0*; Luc interf: 18.9

What do the screens show for `CC(C)c1ccc(C(=O)Nc2cccnc2)cc1`?
SENP6 block: 72.9*; TRAIL sens C8: 49.1*; SENP8 block-1: 36.1; SENP7 inh: 70.7*; SENP8 block-2: 28.4; SENP8 conf: 62.5*; SENP6 conf: 57.8*; SENP7 conf: 88.4*; Casp3 SENP sel: 79.1*; Luc interf: 31.8

How did CC1CCN(S(=O)(=O)c2ccc(NC(=O)CCNC(=O)c3ccc(Cl)cc3)cc2)CC1 do in these assays?
SENP6 block: -16.4; TRAIL sens C8: 6.5; SENP8 block-1: -2.3; SENP7 inh: -7.2; SENP8 block-2: -0.3

What do the screens show for `Cn1cnnc1SCC(=O)Nc1ccc(N2CCCCC2)cc1`?
SENP6 block: -5.4; TRAIL sens C8: 0.4; SENP8 block-1: -16.6; SENP7 inh: -8.4; SENP8 block-2: 0.9

Results for C[C@H](CO)N1C[C@H](C)[C@@H](CN(C)C(=O)NC2CCCCC2)Oc2c(NS(=O)(=O)c3ccc(F)cc3)cccc2C1=O ?
SENP6 block: 4.0; TRAIL sens C8: -10.4; SENP8 block-1: -0.6; SENP7 inh: 6.4; SENP8 block-2: 3.0

Results for O=C(Cc1ccccc1C(=O)O)Nc1cccc2ccccc12 ?
SENP6 block: -10.8; TRAIL sens C8: -9.7; SENP8 block-1: -0.4; SENP7 inh: -4.6; SENP8 block-2: -58.2

Results for C=CCN1C=C2C(=O)C(C)(OC(=O)c3cccs3)C(=O)C=C2C=C1CCCC(=O)OC (stereo unspecified) ?
SENP6 block: 5.0; TRAIL sens C8: -14.0; PPC-1+TRAIL kill: 5.0; SENP8 block-1: -0.7; SENP7 inh: 4.6; SENP8 block-2: 20.0

How did COC(=O)C=C1CCC2C3CC(F)C4(O)CC(=O)CCC4(C)C3C(=O)CC12C (stereo unspecified) do in these assays?
TRAIL sens C8: -7.7; SENP8 block-2: 13.1

What do the screens show for `O=C(NNC(=O)c1ccc(-c2ccccc2)cc1)c1ccccc1`?
SENP6 block: -4.5; TRAIL sens C8: 3.9; PPC-1+TRAIL kill: 11.2; SENP8 block-1: 29.7; SENP7 inh: 61.8*; SENP8 block-2: 9.6; SENP8 conf: 34.2; SENP6 conf: 41.1; SENP7 conf: 82.0*; Casp3 SENP sel: 80.2*; Luc interf: 46.8

Results for COc1ccc(/C=N/NC(=O)c2[nH]ncc2Br)c(OC)c1 ?
SENP6 block: 82.5*; TRAIL sens C8: -12.1; PPC-1+TRAIL kill: 14.4; SENP8 block-1: 75.1*; SENP7 inh: 87.4*; SENP8 block-2: -28.5; SENP8 conf: 80.0*; SENP6 conf: 81.2*; SENP7 conf: 96.7*; Casp3 SENP sel: 92.8*; Luc interf: 9.4

How did CN1/C(=C\C(=O)c2cccs2)Sc2ccccc21 do in these assays?
SENP6 block: 85.7*; TRAIL sens C8: 63.8*; PPC-1+TRAIL kill: 27.5; SENP8 block-1: 81.7*; SENP7 inh: -4.1; SENP8 block-2: -497.3; SENP8 conf: 90.6*; SENP6 conf: 89.9*; SENP7 conf: 100.1*; Casp3 SENP sel: 92.1*; Luc interf: 91.7*

Assay outcomes: PubChem, Sanford-Burnham Center for Chemical Genomics
